In the supplement of paper PMC11732987, “Enantioselective OTUD7B fragment discovery through chemoproteomics screening and high-throughput optimisation” (Communications Chemistry, 2025):

Legend:
Experiment in all cases: log2 ratio of Biotin-Ahx-Ub-VS probe labelling (fragment/DMSO); higher = less target engagement (more negative = stronger competition), active = hit call of the paper (q ≤ 0.05, log2 ratio ≤ -1)
Conditions in all cases: compound concentration: 200 uM; treatment time: 3 h
USP19 = target: T1, USP19 (UniProt O94966)
T1 sequence (whole entry): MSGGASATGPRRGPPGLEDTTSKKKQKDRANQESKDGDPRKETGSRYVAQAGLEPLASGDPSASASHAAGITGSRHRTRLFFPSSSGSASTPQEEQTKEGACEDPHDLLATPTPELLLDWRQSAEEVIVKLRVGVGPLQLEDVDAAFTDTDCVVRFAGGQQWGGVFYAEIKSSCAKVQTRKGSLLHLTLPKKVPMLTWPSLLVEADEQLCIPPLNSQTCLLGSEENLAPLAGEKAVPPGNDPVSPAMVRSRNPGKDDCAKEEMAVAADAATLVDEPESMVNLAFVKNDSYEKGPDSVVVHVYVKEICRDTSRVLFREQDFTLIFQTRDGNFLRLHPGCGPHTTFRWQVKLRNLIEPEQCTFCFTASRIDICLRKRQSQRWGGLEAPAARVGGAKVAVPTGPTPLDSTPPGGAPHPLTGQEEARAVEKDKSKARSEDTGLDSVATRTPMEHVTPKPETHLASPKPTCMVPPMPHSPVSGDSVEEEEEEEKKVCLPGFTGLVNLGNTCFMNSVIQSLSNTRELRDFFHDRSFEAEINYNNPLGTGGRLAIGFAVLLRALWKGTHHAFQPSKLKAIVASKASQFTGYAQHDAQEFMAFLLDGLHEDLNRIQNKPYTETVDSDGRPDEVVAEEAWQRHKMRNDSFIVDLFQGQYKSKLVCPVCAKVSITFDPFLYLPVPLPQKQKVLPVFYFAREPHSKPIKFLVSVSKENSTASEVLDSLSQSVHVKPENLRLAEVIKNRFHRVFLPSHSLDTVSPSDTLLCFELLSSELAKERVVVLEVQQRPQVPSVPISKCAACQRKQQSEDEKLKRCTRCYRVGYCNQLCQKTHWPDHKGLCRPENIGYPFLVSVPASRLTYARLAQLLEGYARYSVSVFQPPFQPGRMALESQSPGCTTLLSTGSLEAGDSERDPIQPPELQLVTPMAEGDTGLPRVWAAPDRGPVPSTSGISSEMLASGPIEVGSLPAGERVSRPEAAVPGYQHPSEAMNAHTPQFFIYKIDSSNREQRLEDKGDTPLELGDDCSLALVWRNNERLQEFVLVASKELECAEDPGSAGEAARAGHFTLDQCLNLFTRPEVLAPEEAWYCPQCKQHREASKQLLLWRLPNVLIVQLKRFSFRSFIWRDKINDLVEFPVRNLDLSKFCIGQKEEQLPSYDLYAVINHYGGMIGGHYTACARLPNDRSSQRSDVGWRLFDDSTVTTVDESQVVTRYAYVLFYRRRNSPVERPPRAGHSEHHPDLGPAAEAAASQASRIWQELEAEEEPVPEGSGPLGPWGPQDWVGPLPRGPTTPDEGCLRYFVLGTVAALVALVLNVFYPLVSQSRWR
Outline: (§1)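 Labelling with Biotin-Ahx-Ub-VS (0.5 µM final, 1 h) followed a 3 h triplicate treatment of HEK293T lysate (495 µg per sample, Tris/CHAPS/IGEPAL buffer with protease inhibitors) with fragment at 200 µM or vehicle. Labelled DUBs were NeutrAvidin-enriched, digested with LysC and trypsin, and run by diaPASEF LC-MS/MS. The values, average log2 fragment/vehicle ratios by unpaired t-test, come from global-median-normalised Spectronaut label-free quantities. Proteins with ≥2 unique peptides were used.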

USP22 = target: T2, USP22 (UniProt Q9UPT9)
T2 sequence (whole entry): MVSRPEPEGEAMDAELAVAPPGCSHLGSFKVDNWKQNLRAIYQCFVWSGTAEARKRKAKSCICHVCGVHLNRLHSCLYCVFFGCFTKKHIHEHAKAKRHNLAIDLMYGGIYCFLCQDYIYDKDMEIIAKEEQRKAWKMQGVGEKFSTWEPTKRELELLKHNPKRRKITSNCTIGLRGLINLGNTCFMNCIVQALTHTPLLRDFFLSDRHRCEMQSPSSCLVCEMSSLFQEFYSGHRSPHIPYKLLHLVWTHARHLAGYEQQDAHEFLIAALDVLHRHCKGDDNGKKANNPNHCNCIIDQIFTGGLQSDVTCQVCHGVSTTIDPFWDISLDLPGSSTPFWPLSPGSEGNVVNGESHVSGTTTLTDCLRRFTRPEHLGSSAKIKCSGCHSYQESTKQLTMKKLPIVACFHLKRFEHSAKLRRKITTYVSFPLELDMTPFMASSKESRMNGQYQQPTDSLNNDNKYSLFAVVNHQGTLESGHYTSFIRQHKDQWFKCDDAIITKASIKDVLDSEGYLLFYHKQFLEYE
Outline: as §1

USP24 = USP24 (UniProt Q9UPU5)
Outline: as §1

USP25 = target: T3, USP25 (UniProt Q9UHP3)
T3 sequence (whole entry): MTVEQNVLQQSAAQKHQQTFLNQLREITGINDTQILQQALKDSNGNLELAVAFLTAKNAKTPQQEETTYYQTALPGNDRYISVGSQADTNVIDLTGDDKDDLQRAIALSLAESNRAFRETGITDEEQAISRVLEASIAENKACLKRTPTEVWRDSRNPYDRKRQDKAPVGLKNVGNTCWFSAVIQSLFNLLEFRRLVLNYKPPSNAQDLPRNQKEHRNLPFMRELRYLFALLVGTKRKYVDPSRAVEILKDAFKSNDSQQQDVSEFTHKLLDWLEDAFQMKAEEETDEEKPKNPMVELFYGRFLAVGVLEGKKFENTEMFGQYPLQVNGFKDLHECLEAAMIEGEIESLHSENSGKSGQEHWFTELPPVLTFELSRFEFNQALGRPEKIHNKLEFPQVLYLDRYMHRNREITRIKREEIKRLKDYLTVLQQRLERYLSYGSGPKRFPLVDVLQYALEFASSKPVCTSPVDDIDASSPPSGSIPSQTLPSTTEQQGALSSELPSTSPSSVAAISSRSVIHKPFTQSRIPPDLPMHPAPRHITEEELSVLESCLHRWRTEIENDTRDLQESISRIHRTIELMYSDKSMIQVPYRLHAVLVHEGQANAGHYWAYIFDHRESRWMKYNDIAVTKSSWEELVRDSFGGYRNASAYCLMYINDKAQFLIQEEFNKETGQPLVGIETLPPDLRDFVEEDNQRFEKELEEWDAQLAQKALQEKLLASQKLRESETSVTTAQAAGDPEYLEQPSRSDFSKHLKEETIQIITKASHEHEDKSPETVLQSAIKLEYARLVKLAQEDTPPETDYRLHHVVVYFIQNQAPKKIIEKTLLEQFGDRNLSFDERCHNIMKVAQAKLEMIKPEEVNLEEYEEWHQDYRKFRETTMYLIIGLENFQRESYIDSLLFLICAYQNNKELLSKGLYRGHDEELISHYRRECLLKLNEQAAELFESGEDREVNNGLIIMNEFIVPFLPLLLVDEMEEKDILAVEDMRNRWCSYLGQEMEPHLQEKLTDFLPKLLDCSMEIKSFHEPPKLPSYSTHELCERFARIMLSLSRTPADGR
Outline: as §1

USP28 = target: T4, USP28 (UniProt Q96RU2)
T4 sequence (whole entry): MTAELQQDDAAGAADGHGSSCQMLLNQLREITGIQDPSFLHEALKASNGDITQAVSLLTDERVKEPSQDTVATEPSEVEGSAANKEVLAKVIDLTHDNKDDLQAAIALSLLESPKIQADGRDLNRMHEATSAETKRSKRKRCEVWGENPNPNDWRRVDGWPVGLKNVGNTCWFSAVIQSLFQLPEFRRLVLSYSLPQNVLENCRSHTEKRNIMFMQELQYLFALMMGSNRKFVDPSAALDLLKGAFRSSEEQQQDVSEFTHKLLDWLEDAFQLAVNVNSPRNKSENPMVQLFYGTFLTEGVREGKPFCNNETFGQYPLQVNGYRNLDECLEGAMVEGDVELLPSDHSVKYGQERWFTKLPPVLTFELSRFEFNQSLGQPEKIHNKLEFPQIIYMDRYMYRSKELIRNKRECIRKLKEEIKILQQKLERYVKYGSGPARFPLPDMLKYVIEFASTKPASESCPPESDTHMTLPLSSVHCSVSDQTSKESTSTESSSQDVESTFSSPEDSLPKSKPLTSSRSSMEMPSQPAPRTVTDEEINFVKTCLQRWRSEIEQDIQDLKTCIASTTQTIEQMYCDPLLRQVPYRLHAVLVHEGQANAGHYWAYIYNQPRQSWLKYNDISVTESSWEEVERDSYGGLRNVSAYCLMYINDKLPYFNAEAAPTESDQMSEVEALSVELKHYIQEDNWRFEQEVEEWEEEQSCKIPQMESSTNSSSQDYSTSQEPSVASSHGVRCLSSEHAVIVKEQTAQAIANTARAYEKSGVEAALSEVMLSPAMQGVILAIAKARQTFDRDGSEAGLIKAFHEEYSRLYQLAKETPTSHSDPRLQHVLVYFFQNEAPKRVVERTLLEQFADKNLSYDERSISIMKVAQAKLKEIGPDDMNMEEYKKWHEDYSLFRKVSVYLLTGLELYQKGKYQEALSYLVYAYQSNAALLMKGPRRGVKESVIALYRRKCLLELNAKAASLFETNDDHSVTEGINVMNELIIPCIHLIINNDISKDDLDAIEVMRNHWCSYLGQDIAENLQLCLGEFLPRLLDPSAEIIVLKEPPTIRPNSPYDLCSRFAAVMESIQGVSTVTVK
Outline: as §1

Measured: log2 ratio of Biotin-Ahx-Ub-VS probe labelling

Chain of USP24 (Q9UPU5 whole entry): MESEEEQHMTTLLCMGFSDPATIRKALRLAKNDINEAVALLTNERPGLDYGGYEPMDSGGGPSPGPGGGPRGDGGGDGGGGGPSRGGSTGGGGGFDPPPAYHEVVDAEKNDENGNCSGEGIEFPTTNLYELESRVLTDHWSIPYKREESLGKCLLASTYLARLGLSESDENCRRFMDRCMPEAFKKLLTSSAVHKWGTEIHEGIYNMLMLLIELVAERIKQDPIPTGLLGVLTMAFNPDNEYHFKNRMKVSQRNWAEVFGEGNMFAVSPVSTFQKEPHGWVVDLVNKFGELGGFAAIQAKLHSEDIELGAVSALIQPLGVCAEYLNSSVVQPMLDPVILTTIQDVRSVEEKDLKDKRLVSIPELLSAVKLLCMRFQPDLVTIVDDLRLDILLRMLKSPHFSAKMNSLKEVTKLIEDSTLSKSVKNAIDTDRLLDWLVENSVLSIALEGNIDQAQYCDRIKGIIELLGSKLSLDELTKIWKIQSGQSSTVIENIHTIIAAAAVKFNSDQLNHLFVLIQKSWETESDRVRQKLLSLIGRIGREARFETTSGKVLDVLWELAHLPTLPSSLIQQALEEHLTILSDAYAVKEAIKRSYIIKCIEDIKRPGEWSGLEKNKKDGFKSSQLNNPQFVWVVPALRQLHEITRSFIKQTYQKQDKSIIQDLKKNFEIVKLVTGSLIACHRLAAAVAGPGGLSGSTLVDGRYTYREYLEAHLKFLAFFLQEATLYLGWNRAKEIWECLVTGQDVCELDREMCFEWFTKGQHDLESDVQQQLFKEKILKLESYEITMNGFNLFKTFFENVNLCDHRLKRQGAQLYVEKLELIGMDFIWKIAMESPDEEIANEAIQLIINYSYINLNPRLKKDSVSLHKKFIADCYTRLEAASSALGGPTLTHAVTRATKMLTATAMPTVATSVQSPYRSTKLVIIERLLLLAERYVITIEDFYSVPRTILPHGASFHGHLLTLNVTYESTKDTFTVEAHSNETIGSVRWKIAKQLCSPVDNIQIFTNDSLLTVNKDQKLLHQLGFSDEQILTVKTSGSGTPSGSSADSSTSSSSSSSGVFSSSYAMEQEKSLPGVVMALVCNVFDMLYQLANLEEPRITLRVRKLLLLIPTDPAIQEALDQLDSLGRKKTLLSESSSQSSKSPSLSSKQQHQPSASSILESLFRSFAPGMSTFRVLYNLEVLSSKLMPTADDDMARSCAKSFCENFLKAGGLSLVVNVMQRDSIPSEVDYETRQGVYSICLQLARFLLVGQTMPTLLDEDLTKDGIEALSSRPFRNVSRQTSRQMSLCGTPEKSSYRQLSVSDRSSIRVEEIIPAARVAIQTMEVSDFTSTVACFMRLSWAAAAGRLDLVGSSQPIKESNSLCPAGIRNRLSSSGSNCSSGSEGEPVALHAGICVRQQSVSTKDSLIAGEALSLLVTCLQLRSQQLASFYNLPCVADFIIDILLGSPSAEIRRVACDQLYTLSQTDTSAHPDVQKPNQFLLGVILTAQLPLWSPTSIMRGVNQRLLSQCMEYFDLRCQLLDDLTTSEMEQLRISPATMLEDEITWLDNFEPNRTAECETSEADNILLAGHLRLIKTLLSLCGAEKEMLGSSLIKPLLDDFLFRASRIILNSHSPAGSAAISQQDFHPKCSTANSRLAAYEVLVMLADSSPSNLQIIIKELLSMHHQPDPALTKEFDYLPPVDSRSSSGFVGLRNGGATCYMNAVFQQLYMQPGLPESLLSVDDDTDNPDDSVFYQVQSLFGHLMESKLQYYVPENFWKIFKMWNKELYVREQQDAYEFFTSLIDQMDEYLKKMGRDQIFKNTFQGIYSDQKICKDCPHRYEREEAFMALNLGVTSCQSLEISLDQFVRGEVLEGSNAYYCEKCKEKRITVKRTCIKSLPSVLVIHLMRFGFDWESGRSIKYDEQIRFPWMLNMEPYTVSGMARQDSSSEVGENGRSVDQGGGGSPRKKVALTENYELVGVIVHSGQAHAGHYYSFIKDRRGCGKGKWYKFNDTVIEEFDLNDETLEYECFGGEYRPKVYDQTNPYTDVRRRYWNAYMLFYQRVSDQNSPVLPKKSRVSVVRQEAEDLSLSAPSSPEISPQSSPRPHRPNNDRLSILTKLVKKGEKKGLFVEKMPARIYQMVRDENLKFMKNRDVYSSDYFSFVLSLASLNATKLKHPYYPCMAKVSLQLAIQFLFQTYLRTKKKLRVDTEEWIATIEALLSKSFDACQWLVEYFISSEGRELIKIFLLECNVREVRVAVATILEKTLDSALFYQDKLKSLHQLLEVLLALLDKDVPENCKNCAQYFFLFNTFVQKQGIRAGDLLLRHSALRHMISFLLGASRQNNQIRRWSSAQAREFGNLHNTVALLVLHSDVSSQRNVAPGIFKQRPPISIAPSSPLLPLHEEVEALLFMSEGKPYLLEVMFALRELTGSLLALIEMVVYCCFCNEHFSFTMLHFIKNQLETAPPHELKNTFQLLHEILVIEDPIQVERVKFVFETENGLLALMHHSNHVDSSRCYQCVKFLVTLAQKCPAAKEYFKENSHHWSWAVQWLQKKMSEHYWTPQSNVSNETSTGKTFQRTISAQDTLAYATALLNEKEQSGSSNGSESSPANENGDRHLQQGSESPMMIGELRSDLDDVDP

N#Cc1ccc(CNC(=O)CCl)cc1
inactive: USP19 -0.0911 | USP22 0.193 | USP24 -0.183 | USP25 -0.413 | USP28 -0.49
